In PubChem BioAssay AID2625 (National Center for Advancing Translational Sciences (NCATS), 2010):
Records with an inconclusive call do not appear. The source made the active and inactive calls. Calls follow the shape of the dose curve; as a rule, active = well fitted curve in the direction sought with a large enough effect; inconclusive = small, poorly fitted or top-dose-only effect, or effect the other way, or another doubt; inactive = no such curve, though single readings can be large or run the other way.

molecular target: Pyruvate kinase PKLR (Homo sapiens) (UniProt P30613); assay: Secondary LDH Assay for Activators of Human Liver Pyruvate Kinase: for Probe SAR; details: purified hPK-L, LDH-coupled NADH fluorescence kinetic; series mostly up to 58.2 µM
Description: NIH Chemical Genomics Center [NCGC]
Matthew G. Vander Heiden, M.D., Ph.D. [Harvard Medical School, 77 Avenue Louis Pasteur, Boston, MA 02115]
Human pyruvate kinase liver (hPK-L)enzyme was supplied as a highly purified (>95% pure) preparation from Harvard Medical School and a secondary assay was used to evaluate compounds. This assay couples the formation of pyruvate from hPK-R using lactate dehydrogenase (LDH) and NADH. The depletion of NADH is followed in a fluorescent-based kinetic assay that follows the formation of pyruvate to lactate, as catalyzed LDH. Pyruvate kinase substrates, PEP and ADP, were present in the assay at 0.1 mM and 4 mM respectively. In this kinetic assay initial rates were determined by following the fluorescence of NADH depletion.
NCGC Assay Protocol Summary:
Three uL of substrate mix (final concentration, 50 mM Tris-Cl pH 8.0, 200 mM KCl, 15 mM MgCl2, 0.1 mM PEP, 4.0 mM ADP, and 0.2 mM NADH) was dispensed into black-solid 1536 well plates. 23 nL of compounds were delivered by a pin tool and 1 uL of enzyme mix (final concentrations, 10 nM hPK-L and 1 uM of LDH) was added. Plates were immediately placed in ViewLux (Perkin Elmer) and NADH fluorescence was determined at 30 second exposure intervals for between 3 and 6 minutes. Data were normalized to the uninhibited and EC100 activation using known activators such as fructose-bis-phosphate.

Pyruvate kinase PKLR (Homo sapiens), sequence (P30613 whole entry, looked up): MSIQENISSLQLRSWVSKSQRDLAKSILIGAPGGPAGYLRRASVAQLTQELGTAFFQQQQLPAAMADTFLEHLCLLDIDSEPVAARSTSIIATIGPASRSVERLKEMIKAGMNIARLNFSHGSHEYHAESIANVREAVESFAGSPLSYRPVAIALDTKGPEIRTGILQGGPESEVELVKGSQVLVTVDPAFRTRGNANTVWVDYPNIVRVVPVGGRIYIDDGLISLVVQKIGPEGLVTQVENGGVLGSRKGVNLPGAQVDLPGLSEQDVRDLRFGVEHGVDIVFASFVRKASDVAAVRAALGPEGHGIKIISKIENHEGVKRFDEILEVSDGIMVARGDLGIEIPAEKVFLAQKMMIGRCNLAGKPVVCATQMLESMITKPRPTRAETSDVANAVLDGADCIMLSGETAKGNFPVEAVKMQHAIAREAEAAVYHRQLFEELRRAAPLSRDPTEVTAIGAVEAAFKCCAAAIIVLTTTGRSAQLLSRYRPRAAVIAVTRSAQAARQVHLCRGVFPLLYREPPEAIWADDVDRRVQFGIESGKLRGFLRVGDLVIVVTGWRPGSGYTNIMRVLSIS

outcome, inactive:
Cc1ccc(Cl)cc1NS(=O)(=O)c1cc2c(cc1F)NC(=O)CC2, Cc1ccc(NS(=O)(=O)c2cccc(C(=O)O)c2)cc1C, CC(=O)Nc1cccc(S(=O)(=O)Nc2ccc(C)c(C)c2)c1, Cc1ccc(NS(=O)(=O)c2ccc(N3CCCC3=O)cc2)cc1C, O=C1CCc2cc(S(=O)(=O)Nc3cccc(Cl)c3)ccc2N1, Cc1ccc(NS(=O)(=O)c2cc3c(cc2F)NC(=O)CC3)cc1C, O=C1c2ccccc2C(=O)N1Cc1cccnc1, O=C1CCc2cc([S+](=O)([O-])Nc3ccc(N[S+](=O)([O-])c4ccc5c(c4)CCC(=O)N5)cc3)ccc2N1, Cc1ccc(NS(=O)(=O)c2ccc3c(c2)CC(=O)N3)cc1C, Cc1ccc(N2C(=O)c3ccccc3C2=O)c(C)c1, COc1ccc(Nc2c(-c3ccc(C)o3)nc3ccccn23)cc1, COc1cccc(N2C(=O)c3ccccc3C2=O)n1, O=C1c2ccccc2C(=O)N1Cc1ccncc1, Cc1ccc(NS(=O)(=O)c2cc3c(cc2-c2ccco2)NC(=O)CO3)cc1C, Cc1ccc(Cl)cc1NS(=O)(=O)c1cc2c(cc1Cl)CCC(=O)N2, O=C1CCc2cc(S(=O)(=O)Nc3cccnc3)ccc2N1, Cc1ccc(NS(=O)(=O)c2ccc3c(c2)oc(=O)n3C)cc1C, O=C1c2ccccc2C(=O)N1c1cccc(=O)[nH]1, O=C1c2ccccc2C(=O)N1c1ccc2ncccc2c1, CCNc1cccc(S(=O)(=O)N2CCCN(S(=O)(=O)c3ccc4c(c3)OCCO4)CC2)c1, O=C1c2ccccc2C(=O)N1c1cnc2ccccc2c1, Cc1ccccc1NS(=O)(=O)c1ccc2c(c1)CCC(=O)N2, O=C1c2ccccc2C(=O)N1c1cccc2ccncc12, Cc1ccc(C)c(OC2=NS(=O)(=O)c3ccccc32)c1, O=S(=O)(c1ccc2c(c1)OCCO2)N1CCN(S(=O)(=O)c2c(F)cccc2F)CC1, Cc1ccc(NS(=O)(=O)c2cc3c(cc2F)NC(=O)CC3)cc1Cl, Cc1ccc(NS(=O)(=O)c2cc3c(cc2-c2cn[nH]c2)NC(=O)CO3)cc1C, Cc1ccc(NS(=O)(=O)c2ccc(Cl)cc2)cc1C, Cc1ccc(NS(=O)(=O)c2cc3c(cc2Cl)CCC(=O)N3)cc1C, N#Cc1cccc(NS(=O)(=O)c2ccc3c(c2)CCC(=O)N3)c1, O=C1c2ccccc2C(=O)N1c1cccc(O)c1, O=C1c2ccccc2C(=O)N1c1ccccn1, Cc1ccc2nc(-c3cccs3)c(Nc3ccccc3)n2c1, O=C1CCc2cc(S(=O)(=O)Nc3ccncc3)ccc2N1, COc1cccc(NS(=O)(=O)c2ccc3c(c2)CCC(=O)N3)c1, COc1ccccc1NS(=O)(=O)c1ccc2c(c1)CCC(=O)N2, O=C1CCc2cc(S(=O)(=O)Nc3ccccc3F)ccc2N1, CC(=O)Nc1ccc(S(=O)(=O)Nc2ccc(C)c(C)c2)cc1, Cc1ccc(NS(=O)(=O)c2cc3c(cc2N(C)C)CCC(=O)N3)cc1C, Cc1ccc(NS(=O)(=O)c2ccc3c(c2)CCC(=O)N3)cc1
